From PubChem BioAssay (Tox21)
Results filed as inconclusive are left out. Active and inactive are the calls of the source. Unless noted, calls come from the whole dose curve; as a rule, active = well fitted curve in the direction sought with a large enough effect in the repeat runs; inconclusive = weak or mixed curves; inactive = no such curve, though single readings can be large; an effect the other way counts as inactive or inconclusive.

Legend:
[1] = qHTS assay for small molecule agonists of the p53 signaling pathway (AID 651631; calls by dose curve; note: nearly all actives have a fitted effect of over 15% in size)
Method in brief: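 Beta-lactamase reporter activity under p53 response elements was quantified in HCT-116 cells by FRET fluorescence, following 16 h incubation with test compounds at 37 °C and 2 h substrate development at room temperature.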

[2] = qHTS assay for small molecules that induce genotoxicity in human embryonic kidney cells expressing luciferase-tagged ATAD5 (AID 651632); note: nearly all actives have a fitted effect of over 15% in size
Method in brief: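 Quantitative HTS in HEK293T expressing luciferase-tagged ATAD5, whose levels rise upon DNA damage. Exposure ran 16 hr at 37C and 5% CO2, with luminescence read 30 min after Amplite addition at room temperature.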

[3] = qHTS assay for small molecule agonists of the p53 signaling pathway - cell viability (AID 651633; calls by dose curve;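 note: p53RE-bla HCT reporter cells with a stable beta-lactamase p53 reporter; series mostly up to about 83 µM; nearly all actives have a fitted effect of over 30% in size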)
Method in brief: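 Viability counter-read: CellTiter-Glo luminescence (30 min, room temperature) in the same p53RE-bla plates. These plates had been exposed to compounds for 16 h at 37 C.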

[4] = qHTS assay for small molecules that induce genotoxicity in human embryonic kidney cells expressing luciferase-tagged ATAD5 - cell viability (AID 651634; calls by dose curve; note: nearly all actives have a fitted effect of over 25% in size)
Method in brief: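 After 15.5 hr incubation with compound at 37C, 5% CO2, HEK293T ATAD5-luciferase cells received CellTiter-Fluor reagent; fluorescence intensity was quantified following 30 min at 37C.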

[5] = qHTS assay for small molecule disruptors of the mitochondrial membrane potential - cell viability (AID 720634; calls by dose curve;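 note: human HepG2 liver cancer cells; series mostly up to about 83 µM; nearly all actives have a fitted effect of over 20% in size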)
Method in brief: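 ATP-based luminescent viability readout (CellTiter-Glo, 30 min, room temperature) in HepG2 cells multiplexed with the m-MPI membrane potential dye; compound exposure lasted 1 hr at 37 C.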

[6] = qHTS assay for small molecule disruptors of the mitochondrial membrane potential (AID 720635)
Method in brief: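 Mitochondrial membrane potential tracked with Mito-MPS dye, red aggregates (ex 540/em 590 nm) against green monomers (ex 490/em 535 nm). Compound treatment 1 hr at 37C, dye 30 min in HepG2.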

[7] = qHTS assay to test for compound auto fluorescence at 590 nm (red) in HepG2 cells (AID 720674)
Method in brief: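 Red autofluorescence (Ex/Em 540/590 nm, Rose Bengal sodium equivalents) was measured in HepG2 cells, 2,000 per well in MEM plus 10% FBS, plated overnight at 37 C. Readings were taken 1 hr after adding 23 nL compound or DMSO, at 37 C and 5% CO2.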

[8] = qHTS assay to test for compound auto fluorescence at 460 nm (blue) in HEK293 cells (AID 720678)
Method in brief: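 HEK293, 2,000 cells/well, 10% dialyzed FBS; attach 4-5 hr 37C; pin compound or DMSO; o/n 37C/5% CO2; fluorescence 405/460 nm; triamterene-equivalent units.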

[9] = qHTS assay to test for compound auto fluorescence at 590 nm (red) in HEK293 cells (AID 720679)
Method in brief: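 Intensity at 540nm excitation and 590nm emission is reported as Rose Bengal sodium-equivalent autofluorescence. Measurements followed overnight exposure (37C, 5% CO2) of HEK293 cells, 2,000 per well, to 23 nL compound.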

[10] = qHTS assay to test for compound auto fluorescence at 460 nm (blue) in HEK293 cell free culture (AID 720681)
Method in brief: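 Blue fluorescence (Ex 405/Em 460 nm, triamterene-equivalent) was read immediately after pin transfer of compound or DMSO into medium (DMEM, 10% FBS) without cells.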

[11] = qHTS assay to test for compound auto fluorescence at 535 nm (green) in HEK293 cell free culture (AID 720682)
Method in brief: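 Each library compound, or DMSO control, is added by pintool to medium alone, comprising DMEM and 10% FBS. Emission at 535 nm following 485 nm excitation is quantified against fluorescein.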

[12] = qHTS assay to test for compound auto fluorescence at 590 nm (red) in HEK293 cell free culture (AID 720683)
Method in brief: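 Red-channel autofluorescence of compounds in culture medium (DMEM, 10% FBS), no cells, measured at 540/590 nm. Rose Bengal sodium is the reference fluorophore for equivalence.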

[13] = qHTS assay to test for compound auto fluorescence at 590 nm (red) in HepG2 cell free culture (AID 720684)
Method in brief: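 No cells present: MEM + 10% FBS only. Compound pinned in, red label read (540/590 nm). Activity = fluorescence equivalent to Rose Bengal sodium.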

[14] = qHTS assay to test for compound auto fluorescence at 460 nm (blue) in HepG2 cell free culture (AID 720685)
Method in brief: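 Cell-free plates of MEM plus 10% FBS received 23 nL compound or DMSO vehicle; blue-channel (405/460 nm) intensity scored against triamterene as reference fluorophore.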

[15] = qHTS assay to test for compound auto fluorescence at 535 nm (green) in HepG2 cell free culture (AID 720686)
[16] = qHTS assay to test for compound auto fluorescence at 460 nm (blue) in HepG2 cells (AID 720687)
Method in brief: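 Blue-channel autofluorescence (Ex/Em 405/460 nm, triamterene-equivalent) was measured after 1 hr compound exposure at 37 C, 5% CO2. Cells were HepG2, plated overnight at 37 C in MEM plus 10% FBS.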

[17] = target: Glucocorticoid receptor (Homo sapiens) (UniProt P04150); experiment: qHTS assay to identify small molecule agonists of the glucocorticoid receptor (GR) signaling pathway (AID 720691; active = well fitted activation curve with a large enough effect in the signal ratio in the repeat runs, not every such curve was filed as active; the % refers to the signal ratio)
Glucocorticoid receptor (Homo sapiens), sequence (P04150 whole entry, looked up): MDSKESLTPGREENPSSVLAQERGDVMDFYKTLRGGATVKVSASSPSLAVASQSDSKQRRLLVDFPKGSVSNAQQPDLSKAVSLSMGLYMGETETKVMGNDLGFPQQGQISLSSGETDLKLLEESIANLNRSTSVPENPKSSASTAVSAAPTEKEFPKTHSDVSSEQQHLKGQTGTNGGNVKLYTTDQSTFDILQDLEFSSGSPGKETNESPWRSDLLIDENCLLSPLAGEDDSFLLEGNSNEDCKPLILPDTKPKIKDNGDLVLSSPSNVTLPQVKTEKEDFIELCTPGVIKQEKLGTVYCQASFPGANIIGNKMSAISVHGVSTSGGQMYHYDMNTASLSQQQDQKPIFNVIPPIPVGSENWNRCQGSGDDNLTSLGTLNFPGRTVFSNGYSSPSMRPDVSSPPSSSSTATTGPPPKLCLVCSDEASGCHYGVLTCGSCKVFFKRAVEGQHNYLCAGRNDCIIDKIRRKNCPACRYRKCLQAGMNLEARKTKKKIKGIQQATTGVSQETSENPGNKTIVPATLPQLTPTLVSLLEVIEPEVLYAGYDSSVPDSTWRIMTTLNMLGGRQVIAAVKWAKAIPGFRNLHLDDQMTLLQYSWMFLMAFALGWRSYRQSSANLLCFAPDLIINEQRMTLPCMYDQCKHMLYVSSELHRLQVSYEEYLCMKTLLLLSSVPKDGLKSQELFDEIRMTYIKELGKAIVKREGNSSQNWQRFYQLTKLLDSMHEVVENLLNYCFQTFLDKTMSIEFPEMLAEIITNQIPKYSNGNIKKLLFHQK
Method in brief: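 Cells: GR-bla HeLa, endogenous GR with stably integrated GRE-beta-lactamase reporter. Treatment 18 h, 37 C, compounds delivered in DMSO. Detection via LiveBLAzer B/G FRET substrate, 2 h RT, fluorescence intensity.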

[18] = target: Glucocorticoid receptor (Homo sapiens) (UniProt P04150); experiment: qHTS assay to identify small molecule antagonists of the glucocorticoid receptor (GR) signaling pathway (AID 720692; active = well fitted inhibition curve with a large enough effect in the signal ratio in the repeat runs, not every such curve was filed as active; the % refers to the signal ratio)
Method in brief: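 Quantitative HTS in antagonist format: HeLa cells expressing endogenous GR and a stably integrated GRE-bla reporter, stimulated with 5 nM dexamethasone (final) alongside test compounds for 18 h.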

[19] = qHTS assay to test for compound auto fluorescence at 535 nm (green) in HepG2 cells (AID 720675)
[20] = qHTS assay to test for compound auto fluorescence at 535 nm (green) in HEK293 cells (AID 720680)
% is set by controls: 0 for no effect and ±100 for the full control effect.

O=C(Cl)OCc1ccccc1
inactive: Potency [1] | outcome [2] | Potency [3] | Potency [4] | Potency [5] | Potency [6] | outcome [7] | outcome [8] | outcome [9] | outcome [10] | outcome [11] | outcome [12] | outcome [13] | outcome [14] | outcome [15] | outcome [16] | Potency [17] | Potency [18]

COC(=O)c1ccccc1CS(=O)(=O)NC(=O)Nc1nc(OC)cc(OC)n1
inactive: Potency [1] | outcome [2] | Potency [3] | Potency [4] | Potency [5] | outcome [7] | outcome [19] | outcome [8] | outcome [9] | outcome [20] | outcome [10] | outcome [11] | outcome [12] | outcome [13] | outcome [14] | outcome [15] | outcome [16] | Potency [17] | Potency [18]

OCC(Cl)CCl (centres undefined)
inactive: Potency [1] | outcome [2] | Potency [3] | Potency [4] | Potency [5] | Potency [6] | outcome [7] | outcome [19] | outcome [8] | outcome [9] | outcome [20] | outcome [10] | outcome [11] | outcome [12] | outcome [13] | outcome [14] | outcome [15] | outcome [16] | Potency [17]

Clc1cc2c(cc1Cl)Oc1cc(Cl)c(Cl)cc1O2
inactive: activation [1] -5.64% [at 0.337 µM] | activation [2] 0.775% [at 0.33 µM] | activity change, negative = cytotoxicity [3] -8.49% [at 0.33 µM] | activity, negative = cytotoxicity [4] 15.1% [at 0.33 µM] | activity change, negative = cytotoxicity [5] 5.89% [at 0.33 µM] | fluorescence, relative to Rose Bengal [7] -0.0382% [at 0.37 µM] | fluorescence, % of fluorescein control [19] -0.0272% [at 0.37 µM] | fluorescence, % of triamterene [8] -0.0407% [at 0.37 µM] | fluorescence, % of fluorescent control [9] 0.175% [at 0.37 µM] | fluorescence, % of fluorescein [20] 0.0035% [at 0.37 µM] | fluorescence, % of fluorescent control [10] -0.0164% [at 0.37 µM] | activity change [11] -0.0409% [at 0.37 µM] | fluorescence, % of fluorescent control [12] 0.0291% [at 0.37 µM] | fluorescence, % of Rose Bengal [13] -0.248% [at 0.37 µM] | fluorescence, % of fluorescent control [14] -0.0614% [at 0.37 µM] | fluorescence, % of fluorescein control [15] -0.0284% [at 0.37 µM] | fluorescence, % of fluorescent control [16] -0.0066% [at 0.37 µM] | activation [17] -3.18% [at 0.28 µM] | activity change, negative = inhibition [18] -20.7% [at 0.284 µM]

CCCCCCC1CCOC1=O (centres undefined)
inactive: Potency [1] | outcome [2] | Potency [3] | Potency [4] | Potency [5] | Potency [6] | outcome [7] | outcome [19] | outcome [8] | outcome [9] | outcome [10] | outcome [11] | outcome [12] | outcome [13] | outcome [14] | outcome [15] | outcome [16] | Potency [17] | Potency [18]

CC(=NC#N)N(C)Cc1ccc(Cl)nc1
inactive: Potency [1] | outcome [2] | Potency [3] | Potency [4] | Potency [5] | outcome [7] | outcome [19] | outcome [8] | outcome [9] | outcome [20] | outcome [10] | outcome [11] | outcome [12] | outcome [13] | outcome [14] | outcome [15] | outcome [16]

CC(=O)OCC1=C(C(=O)O)N2C(=O)[C@@H](N)[C@H]2SC1
inactive: Potency [1] | outcome [2] | Potency [3] | Potency [4] | Potency [5] | Potency [6] | fluorescence, relative to Rose Bengal [7] 0.341% [at 18.6 µM] | fluorescence, % of fluorescein control [19] 0.0248% [at 18.6 µM] | fluorescence, % of fluorescent control [9] 0.0847% [at 18.6 µM] | fluorescence, % of fluorescein [20] -0.0094% [at 18.6 µM] | fluorescence, % of fluorescent control [10] -0.0418% [at 18.6 µM] | activity change [11] 0.0026% [at 18.6 µM] | fluorescence, % of fluorescent control [12] 0.162% [at 18.6 µM] | fluorescence, % of Rose Bengal [13] 0.155% [at 18.6 µM] | fluorescence, % of fluorescent control [14] -0.0695% [at 18.6 µM] | fluorescence, % of fluorescein control [15] 0.161% [at 18.6 µM] | fluorescence, % of fluorescent control [16] 0.185% [at 18.6 µM] | Potency [17] | Potency [18]

CCOC(=O)C(SP(=S)(OC)OC)c1ccccc1 (centres undefined)
inactive: Potency [1] | outcome [2] | Potency [3] | Potency [4] | Potency [5] | outcome [7] | outcome [19] | outcome [8] | outcome [9] | outcome [20] | outcome [10] | outcome [11] | outcome [12] | outcome [13] | outcome [15] | outcome [16] | Potency [17]

COC1=CC(=O)O[C@@H](/C=C/c2ccccc2)C1
inactive: Potency [1] | outcome [2] | Potency [3] | Potency [4] | Potency [5] | outcome [7] | outcome [19] | outcome [8] | outcome [9] | outcome [20] | outcome [10] | outcome [11] | outcome [12] | outcome [13] | outcome [14] | outcome [15] | outcome [16] | Potency [17] | Potency [18]

CCOC(=O)N(C)N=O
inactive: Potency [1] | outcome [2] | Potency [3] | Potency [4] | Potency [5] | outcome [7] | outcome [19] | outcome [8] | outcome [9] | outcome [20] | outcome [10] | outcome [11] | outcome [12] | outcome [13] | outcome [14] | outcome [15] | outcome [16] | Potency [17] | Potency [18]

Cn1c(N)nc2c3cccnc3ccc21
inactive: Potency [1] | outcome [2] | Potency [3] | Potency [4] | Potency [5] | outcome [7] | outcome [19] | outcome [8] | outcome [9] | outcome [20] | outcome [10] | outcome [11] | outcome [12] | outcome [13] | outcome [14] | outcome [15] | outcome [16]

O=C(Cl)CCl
inactive: Potency [1] | outcome [2] | Potency [3] | Potency [4] | Potency [5] | Potency [6] | outcome [7] | outcome [19] | outcome [8] | outcome [9] | outcome [20] | outcome [10] | outcome [11] | outcome [12] | outcome [13] | outcome [14] | outcome [15] | outcome [16]

CCN(CCO)CCO
inactive: Potency [1] | outcome [2] | Potency [3] | Potency [4] | Potency [5] | outcome [7] | outcome [19] | outcome [8] | outcome [9] | outcome [20] | outcome [10] | outcome [11] | outcome [12] | outcome [13] | outcome [14] | outcome [15] | outcome [16] | Potency [17] | Potency [18]
